Screening results: PubChem BioAssay, National Center for Advancing Translational Sciences (NCATS)
HP1b binding inh = HTS for Inhibitors of HP1-beta Chromodomain Interactions with Methylated Histone Tails | Chromobox protein homolog 1 (Homo sapiens), P83916 | AlphaScreen HP1-beta / biotin-H3K9me3 peptide binding | Potency, µM (doses to about 114 µM), for inactives: top-dose activity change, negative = inhibition, usual class: inhibitors | actives 0.56% (n = 390,000) | AID 540317, 2011; further: nearly all actives have a fitted effect of over 70% in size
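Compound inhibition of the preformed complex between 50 nM HP1-beta and 50 nM biotinylated H3K9me3 peptide was read by AlphaScreen. Buffer was PBS pH 7.4 with 0.01% Tween-20. Incubations ran 30 min at room temperature, with 10 ug/mL donor/acceptor beads.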
JMJD2A Tudor inh = qHTS Assay for Inhibitors of JMJD2A-Tudor Domain; AlphaScreen JMJD2A-Tudor / H3K4me3 peptide binding; Potency, µM (doses to about 114 µM), for inactives: at the top dose activity change, negative = inhibition, actives largely listed as inhibitors; actives 4.4% (n = 390,000); further: on the % scale 0 is the no-effect control and ±100 the full control effect; nearly all actives have a fitted effect of over 50% in size
BAZ2B block = qHTS Assay for Inhibitors of BAZ2B | actives 4.4% (n = 360,000) | AlphaScreen BAZ2B-H3K14Ac peptide displacement | Potency, µM (series often up to 114 µM), for the others: at the top dose activity change, negative = inhibition, usual class: inhibitors | Bromodomain adjacent to zinc finger domain protein 2B (Homo sapiens), Q9UIF8; further: on the % scale 0 is the no-effect control and ±100 the full control effect; nearly all actives have a fitted effect of over 60% in size
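AlphaScreen luminescence quantifies BAZ2B engagement of H3K14Ac peptide; the protein and biotinylated peptide are both at 50 nM final, buffer PBS pH 7.4 with 0.01% Tween-20, all steps at room temperature.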
G9a inh = qHTS Assay for Inhibitors of Histone Lysine Methyltransferase G9a; Histone-lysine N-methyltransferase EHMT2 (Homo sapiens), Q96KQ7; G9a H3K9 monomethylation, AlphaScreen, 2 h; Potency, µM (highest dose often 102 µM), for inactives: at the highest dose activity, negative = inhibition, usual class: inhibitors; actives 8.8% (n = 350,000); AID 504332, 2011; further: on the % scale 0 is the no-effect control and ±100 the full control effect; nearly all actives have a fitted effect of over 75% in size
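Using a bead-based AlphaScreen, monomethylated H3K9 product from 2 h room-temperature reactions (G9a 20 nM, peptide 500 nM, SAM 20 uM) was detected with 0.5 ug/mL rabbit anti-H3K9me1 antibody.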
Sfp inh = qHTS Assay for Inhibitors of Bacillus subtilis Sfp phosphopantetheinyl transferase (PPTase); 4'-phosphopantetheinyl transferase ffp (Bacillus subtilis), Q9F4F7; Biochemical Sfp PPTase activity, qHTS; Potency, µM, for the others: largest response in the series, negative = inhibition, hits mostly inhibitors; actives 3.5% (n = 310,000);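 further: the enzyme is Sfp with the accession as filed and its product quenches rhodamine fluorescence; 0% = enzyme reaction without inhibitor and -100% = no enzyme wells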
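Fluorescence-quenching assay: 15 nM Sfp-PPTase preincubated 15 min at room temperature with compound, then 5 uM rhodamine-CoA and 12.5 uM BHQ-2-labelled YbbR peptide added. Fluorescence (ex 525/em 598 nm) read at start and after 30 min; difference gives rate.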
L3MBTL1 inh = qHTS Assay for the Inhibitors of L3MBTL1; Lethal(3)malignant brain tumor-like protein 1 (Homo sapiens), Q9Y468; AlphaScreen L3MBTL1–H3K9me1 peptide binding; Potency, µM (doses to about 57.1 µM), inactives show top-dose activity, negative = inhibition, most hits filed as inhibitors; actives 0.66% (n = 230,000); further: on the % scale 0 is the no-effect control and ±100 the full control effect; nearly all actives have a fitted effect of over 60% in size
Target sequence (Q9Y468 whole entry, looked up): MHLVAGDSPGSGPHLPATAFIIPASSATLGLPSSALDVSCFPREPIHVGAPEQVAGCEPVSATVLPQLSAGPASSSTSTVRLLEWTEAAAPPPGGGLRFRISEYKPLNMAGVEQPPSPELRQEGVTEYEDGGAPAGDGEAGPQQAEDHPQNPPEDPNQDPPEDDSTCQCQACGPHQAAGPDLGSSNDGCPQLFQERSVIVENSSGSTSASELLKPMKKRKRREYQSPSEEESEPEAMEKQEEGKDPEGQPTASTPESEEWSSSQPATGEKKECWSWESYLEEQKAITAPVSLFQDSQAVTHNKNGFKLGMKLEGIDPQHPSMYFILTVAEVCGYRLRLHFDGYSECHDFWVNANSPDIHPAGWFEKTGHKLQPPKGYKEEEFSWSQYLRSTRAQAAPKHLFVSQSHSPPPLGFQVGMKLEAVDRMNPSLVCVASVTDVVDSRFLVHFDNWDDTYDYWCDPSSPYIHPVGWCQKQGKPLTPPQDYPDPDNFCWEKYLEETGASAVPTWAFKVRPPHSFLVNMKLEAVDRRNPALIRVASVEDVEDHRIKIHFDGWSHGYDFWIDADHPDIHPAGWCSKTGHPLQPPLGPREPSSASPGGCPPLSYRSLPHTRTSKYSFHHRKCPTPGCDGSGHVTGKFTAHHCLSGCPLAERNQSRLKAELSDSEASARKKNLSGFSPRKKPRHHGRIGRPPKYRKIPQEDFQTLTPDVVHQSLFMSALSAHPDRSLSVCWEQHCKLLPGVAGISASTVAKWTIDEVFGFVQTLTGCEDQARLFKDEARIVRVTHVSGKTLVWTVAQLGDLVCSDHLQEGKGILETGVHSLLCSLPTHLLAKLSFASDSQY
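AlphaScreen proximity signal between nickel-chelate acceptor and streptavidin donor beads (final 10 ug/mL) reports binding of 50 nM L3MBTL1 to 75 nM biotin-H3 K9me1 peptide; complex incubated with compounds 30 min at room temperature; cefsulodin titration as control.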
* = called active by the depositor; u = inconclusive; x = not tested or not shown; [ ] = remark or other dose. Rows were chosen to be rich in hits. Some 12% of all compounds tested hit in one or more screens of this group. The call rests on the fitted dose curve; in most records, active means well fitted curve in the direction sought with a large enough effect; inconclusive means small, poorly fitted or top-dose-only effect, or another doubt; inactive means no such curve, though single readings can be large; an effect the other way counts as inactive or inconclusive. Potency means the concentration at half of the fitted maximal effect.

SMILES	HP1b binding inh	JMJD2A Tudor inh	BAZ2B block	G9a inh	Sfp inh	L3MBTL1 inh
COc1ccc(NS(=O)(=O)c2cc(N)ccc2N2CCCC2)cc1	u	56.2µM*	x	x	x	-19.9%
COc1ccc(CN2C(=O)N(c3ccc(F)cc3)C(=O)C2CC(=O)Nc2cc(OC)cc(OC)c2)cc1 (stereo unspecified)	28.1%	-12.4%	-16.8%	-35.5%[59 µM]	x	x
CC(Nc1ccc2c(c1)OCCO2)C(=O)N1c2ccccc2CC1C (stereo unspecified)	-12.6%	u	39.8µM*	u	-24.5%	x
CCC(=O)N(C)/C=C1\Sc2ccccc2C1=O	32.3%	-20.5%[11.4 µM]	56.2µM*	u	-9.7%	-2.2%
Cc1ccccc1CCNC(=O)C1CCN(S(=O)(=O)c2ccc3c(ccn3C)c2)CC1	26.1%[57 µM]	-1.0%	0.3%	-0.4%[59 µM]	x	x
COCCCNC(=S)N1CCCN(c2nc3cc(C)c(C)cc3cc2C#N)CC1	131.3%	27.6%	-2.0%	x	28.2µM*	41.7%
CC1CCCC(NC(=O)CSc2nncs2)C1C (stereo unspecified)	30.0%	-11.1%	4.5%	-20.5%[59 µM]	x	0.6%
COc1ccc(-n2c(SCC(=O)NCc3ccc(C)cc3)nc3n[nH]c(C)c3c2=N)cc1	21.6%	-20.2%	-2.8%	-3.8%[59 µM]	x	x
COC(=O)COc1ccc(-c2ccccc2)cc1C=O	22.6%[57 µM]	12.5%	4.6%	4.6%[59 µM]	79.4µM*	x
OCCn1c(-c2ccc(F)cc2)csc1=Nc1ccccc1	u	u	25.1µM*	20µM*	-8.1%	-23.8%
Cc1cc(C)c2ccc(=S)[nH]c2n1	22.6%	-21.8%	-25.9%	8.91µM*	u	-14.6%
COc1ccccc1NC(=O)CCNS(=O)(=O)c1ccc2[nH]c(=O)oc2c1	-3.1%	35.5µM*	-21.5%	8.3%	18.1%	x
Cc1ccc(C)c(NC(=O)CN2C(=O)CSc3nc(C)cc(C)c32)c1	48.2%	7.4%	-1.5%	1.2%[59 µM]	x	x
FC(F)(F)C1=Nc2cccc3cccc(c23)N1	-21.5%	u	u	2.1%[0.501 µM]	x	2.51µM*
COCCNC(=S)N/N=C(\C)c1ccccc1OC	33.2%	-5.6%	-10.1%	18.4%[59 µM]	4.6%	0.1%
COc1ccc(-c2coc3cc4oc(=O)c(CC(=O)O)c(C)c4cc23)cc1	24.6%	5.7%	-2.3%	53.1%	-5.8%	x
CCN1CCN(CC(O)COCC2COc3ccccc3O2)CC1 (stereo unspecified)	20.4%	-5.2%	-24.9%	u	13.9%	-24.2%
C=CCn1c(SCC(=O)NCCOC)nc2scc(-c3ccco3)c2c1=O	2.0%	79.4µM*	u	44.7µM*	10µM*	-8.5%
CCOC(=O)c1ccc(NC(=O)C2=C(C)C(=O)OC23CCN(C(C)=O)CC3)cc1	27.8%	-13.2%	0.3%	6.5%[59 µM]	x	x
Nc1cc(Cl)ccc1N1CCCCC1	11.4%	-9.4%	-14.1%	1.2%	8.8%	-5.9%
O=c1c2ccccc2nnn1CSc1nnc(-c2cccnc2)n1-c1ccccc1F	7.1%	-16.3%	-0.4%	50.1µM*	13.6%	-4.8%
COC(=O)c1cc(C(=O)OC)cc(-n2c(C)cc(C=O)c2C)c1	16.0%	-14.9%[57.1 µM]	-21.3%	11.0%[0.0925 µM]	23.0%	-0.7%
COc1ccc(Nc2cc(C(=O)NCc3ccccc3)c3ccccc3n2)cc1OC	7.4%	-14.0%	x	3.4%[59 µM]	x	x
CC1CCCCC12NC(=O)N(CC(=O)Nc1cccc(S(=O)(=O)N3CCCCC3)c1)C2=O (stereo unspecified)	-3.1%	-34.8%	-11.5%	u	x	-5.0%
CCc1nc(SCC(=O)c2ccc3c(c2)OCCO3)c2ccccc2n1	40.2%	0.0%	20.2%	8.91µM*	50.1µM*	17.0%
SMILES	HP1b binding inh	JMJD2A Tudor inh	BAZ2B block	G9a inh	Sfp inh	L3MBTL1 inh
CCN1CCc2[nH]c3ccccc3c2C1	41.3%	-4.0%	-1.8%	25.5%	-15.4%	x
COc1cccc(C(c2sc3nc(-c4ccco4)nn3c2O)N2CCN(c3ccccc3F)CC2)c1 (stereo unspecified)	-3.9%	u	u	u	x	x
CCn1cc(Cl)c(C(=O)Nc2nc3ccccc3n2CCN2CCCCC2)n1	4.4%	u	79.4µM*	-3.7%	20.0%	-10.9%
O=C1NC(=S)N/C1=C/c1cccc([N+](=O)[O-])c1	16.0%	-16.1%	-11.6%	-3.7%	10.7%	1.5%
CC(=O)c1ccc(S(=O)(=O)N2CCN(CC#N)CC2)cc1	23.9%	-14.0%	1.2%	u	7.0%	11.6%
COC(=O)COc1ccc(-c2ccc(F)cc2)cc1C=O	44.7%	7.8%	4.2%	18.8%[59 µM]	-10.7%	x
Cc1cnc(NC(=O)COc2ccccc2)s1	-9.3%	89.1µM*	-3.0%	2.5%[59 µM]	9.1%	-1.2%
C=CCn1c(-c2csc(-c3ccc(Cl)cc3)n2)n[nH]c1=S	36.8%	-9.4%	13.7%	u	0.5%	x
Cc1ccc(/C=N\NC(=O)Cc2cccn2C)o1	7.5%	-3.0%[57.1 µM]	x	28.2µM*	39.8µM*	x
CC[C@]12c3[nH]c4ccccc4c3CCN1C(=O)C(CC(=O)NCCCOC)C[C@@H]2C(=O)N1CCN(C(=O)c2ccco2)CC1 (stereo partly specified)	27.3%	-14.4%	x	x	x	-3.2%
O=C1NC(=O)/C(=C\c2ccc(OCc3cnc(Cl)s3)cc2)S1	17.5%	-33.2%	-36.6%	u	2.4%	2.1%
COc1ccc(/C=N/NC(=O)C(=O)/C=C2\NC3(CCCC3)Cc3ccccc32)cc1	-0.8%	-22.1%	-9.5%	10.7%[59 µM]	9.2%	-5.1%
COc1ccc(NC(=O)CNC(c2ccccc2)c2ccccc2)cc1	u	20µM*	79.4µM*	x	u	2.6%
